Test results taken from PubChem BioAssay (NCI).
About 83,000 compounds went through this panel and 20% of them were active in at least one assay; those are over-represented in the sample as a whole.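 96-well plates, one dose, 48 hours. Percent growth reported; active if below 10.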 The source made the active and inactive calls.

Columns and labels:
Assay in all cases: NCI-60 one-dose screen, 48 h (100 = growth as untreated, 0 = no growth, -100 = all killed)
Settings in all cases: 10 µM
RPMI-8226 leukemia = system: RPMI-8226 leukemia
OVCAR-8 ovarian = system: OVCAR-8 ovarian
OVCAR-5 ovarian = system: OVCAR-5 ovarian
OVCAR-4 ovarian = system: OVCAR-4 ovarian
SK-OV-3 ovarian = system: SK-OV-3 ovarian
OVCAR-3 ovarian = system: OVCAR-3 ovarian
HS 578T breast = system: HS 578T breast
NCI/ADR-RES ovarian = system: NCI/ADR-RES ovarian
T-47D breast = system: T-47D breast
MDA-MB-435 melanoma = system: MDA-MB-435 melanoma
SW-620 colon = system: SW-620 colon
MCF7 breast = system: MCF7 breast
HCT-116 colon = system: HCT-116 colon
HCC-2998 colon = system: HCC-2998 colon
KM12 colon = system: KM12 colon
BT-549 breast = system: BT-549 breast
IGROV1 ovarian = system: IGROV1 ovarian

SMILES | growth (RPMI-8226 leukemia) | growth (OVCAR-8 ovarian) | growth (OVCAR-5 ovarian) | growth (OVCAR-4 ovarian) | growth (SK-OV-3 ovarian) | growth (OVCAR-3 ovarian) | growth (HS 578T breast) | growth (NCI/ADR-RES ovarian) | growth (T-47D breast) | growth (MDA-MB-435 melanoma) | growth (SW-620 colon) | growth (MCF7 breast) | growth (HCT-116 colon) | growth (HCC-2998 colon) | growth (KM12 colon) | growth (BT-549 breast) | growth (IGROV1 ovarian)
C[N+](C)(C)c1ncnc2nc[nH]c12 | 103% (inactive) | 102% (inactive) | 80.3% (inactive) | 103% (inactive) | 97.3% (inactive) | 112% (inactive) | 101% (inactive) | 94.1% (inactive) | 91.7% (inactive) | 95.3% (inactive) | 120% (inactive) | 90.8% (inactive) | 97.3% (inactive) | -10.1% (active) | 110% (inactive) |  | 
Cc1cc(Cc2cc(C)c(O)c(C)c2)cc(C)c1O | 58.2% (inactive) | 61.9% (inactive) | 106% (inactive) | 77.1% (inactive) | 53% (inactive) | 28.2% (inactive) | 33.8% (inactive) |  | 52.8% (inactive) | -29% (active) | 21.6% (inactive) | 22.8% (inactive) | 30.6% (inactive) | 74.4% (inactive) | 39.4% (inactive) |  | 
Clc1cc2c(c(CSc3nc4ccccc4n4cccc34)c1)OCOC2 | 49% (inactive) | 59.3% (inactive) | 87.2% (inactive) | 3.98% (active) | 74.9% (inactive) | 72.2% (inactive) | 91.8% (inactive) | 89.5% (inactive) | 2.37% (active) | 92.2% (inactive) | 94.4% (inactive) | 8.11% (active) | 80% (inactive) | 85.4% (inactive) | 88.4% (inactive) | 81.2% (inactive) | 
Clc1cccc(-c2nc(-c3cccs3)no2)c1 | 93.7% (inactive) | 107% (inactive) | 108% (inactive) | 65.8% (inactive) | 106% (inactive) | 104% (inactive) | 136% (inactive) | 107% (inactive) | 66.7% (inactive) | 111% (inactive) | 106% (inactive) | 36.8% (inactive) | 92.4% (inactive) | 32.9% (inactive) | 92.4% (inactive) | 111% (inactive) | 
ClCCOCCn1cnc2c(Cl)nc(Cl)nc21 | 93.1% (inactive) | 62.7% (inactive) | 102% (inactive) |  | 97.4% (inactive) | 58.8% (inactive) | 12.4% (inactive) | 101% (inactive) | 80.9% (inactive) | 80.7% (inactive) | 47.6% (inactive) | 55.9% (inactive) | -13.6% (active) | -90.2% (active) | 92.5% (inactive) | 102% (inactive) | 59% (inactive)
